Screening data: PubChem BioAssay, National Center for Advancing Translational Sciences (NCATS)
Mito fusion yeast – mitochondrial division inhibition or fusion activation; hit rate 0.23% among 320,000; AID 485298; Potency, µM (top dose mostly 46.1 µM), without a hit: at the highest dose growth rescue (activation), most hits filed as activators; S. cerevisiae fusion-defective mutant growth rescue, CellTiterGlo 48 h; further: potency means the concentration at half of the fitted maximal effect; % of control where 0% means no effect; nearly all actives have a fitted effect of over 45% in size
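Temperature-sensitive fusion-defective S. cerevisiae (e.g. fzo1-1, mgm1-5) were grown with compound in YPEG medium (3% ethanol, 3% glycerol) for 48 hours at 37C. Growth rescue was measured as viability by CellTiterGlo luminescence after 10 minutes at ambient.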
TDP-43 yeast inh – rescues yeast growth from TDP-43 toxicity; TDP-43 expressing yeast growth rescue, BacTiter-Glo, 24 h; Potency, µM (series often up to 46.1 µM), for inactives: top-dose growth rescue (activation), most hits filed as activators; hit rate 1.8% among 410,000; further: potency means the concentration at half of the fitted maximal effect; % of control where 0% means no effect; nearly all actives have a fitted effect of over 50% in size
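Yeast cells expressing TDP-43 under galactose induction are exposed to compounds for 24 hr at 30 deg C. BacTiter-Glo luminescence measures growth, so protective compounds score as activators.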
aSyn yeast inh – inhibitors of alpha-synuclein toxicity in yeast; hit rate 0.14% among 370,000; Potency, µM (doses to about 46.1 µM), without a hit: at the highest dose growth rescue (activation), usual class: activators; Yeast expressing alpha-synuclein, growth rescue, BacTiter-Glo, 24 h; further: potency means the concentration at half of the fitted maximal effect; % of control where 0% means no effect; nearly all actives have a fitted effect of over 65% in size
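Galactose-induced alpha-syn yeast (OD600=0.02, raffinose-pregrown) + pinned cpd, 24 hr, 30 deg C; growth by BacTiter-Glo luminescence. Growth restoration scores as activation.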
Apoferritin bind – binds horse apoferritin like a general anesthetic; Potency, µM (top dose mostly 77.5 µM), without a hit: at the top dose activity change, negative = displacement, actives largely listed as inhibitors; hit rate 0.074% among 350,000; apoferritin/1-aminoanthracene competitive binding, fluorescence; further: potency means the concentration at half of the fitted maximal effect; on the % scale 0 is the no-effect control and ±100 the full control effect; nearly all actives have a fitted effect of over 20% in size
Target sequence (P02791 2-175 limits assumed): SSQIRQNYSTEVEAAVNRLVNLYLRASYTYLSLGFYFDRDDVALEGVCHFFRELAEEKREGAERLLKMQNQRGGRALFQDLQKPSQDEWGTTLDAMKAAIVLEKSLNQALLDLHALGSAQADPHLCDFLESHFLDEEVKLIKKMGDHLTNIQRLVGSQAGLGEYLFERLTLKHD
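Steps: apoferritin (10 uM) was premixed with half-saturated 1-AMA in PBS, compounds were pin-transferred, plates stood 10 min at room temperature, fluorescence was read at 380/535 nm, and curves were fitted with a Hill equation.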
Akt phos inh – inhibitors of Akt phosphorylation; AID 651550; activity change, % for hits at 50 µM; hit rate 0.32% among 360,000; Neuro2A IGF-stimulated pAkt S473 HTRF, 20 min; hits give low values; in the data active means activity change below about -80%; inconclusive means mostly about -51% to -80%; further: on the % scale 0 is the no-effect control and ±100 the full control effect
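Neuro2A cells (4,500/well, DMEM with 0.5% FBS) were treated with compound at a single 50 µM final concentration, stimulated with 6 nM IGF for 20 min at 37 °C, and lysed. Phospho-Akt Ser473 was read by HTRF as 665/615 ratio ×10^4.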
CCT chaperon mod – changes cytosolic chaperonin activity | hit rate 0.3% among 360,000 | purified chaperonin ATPase assay, HTRF ADP detection, 30 min | activity change, % (test concentration not listed), hits read low; in the data active means activity change below about -30%; further: on the % scale 0 is the no-effect control and ±100 the full control effect
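TRiC at 40 or 20 nM final (batch-dependent) in 30 mM Tris pH 7.4, 100 mM KCl, 5 mM MgCl2, 1 mM DTT, with compound at single 76 uM and 10 uM ATP, 30 min at 37 deg C. ADP detected by HTRF Transcreener, 665/615 ratio.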
The depositor's hits bear a star; i = inactive; ? = inconclusive; . = no result given; [ ] = another dose, or the depositor's remark. Rows were chosen to be rich in hits. Some 2.5% of all compounds tested hit in one or more screens of this group. Unless noted, the call rests on the fitted dose curve; in most records, active means well fitted curve in the direction sought with a large enough effect; inconclusive means small, poorly fitted or top-dose-only effect, or another doubt; inactive means no such curve, though single readings can be large; an effect the other way counts as inactive or inconclusive.

SMILES	Mito fusion yeast	TDP-43 yeast inh	aSyn yeast inh	Apoferritin bind	Akt phos inh	CCT chaperon mod
COc1ccc(-c2nc3c4ccccc4ccn3c2Cc2ccccc2C(F)(F)F)cc1OC	.	20µM*	16.6%	.	i	-0.6
N#Cc1ccc(NC(=O)COC(=O)CNC(=O)C2CCCCC2)cc1	3.4%	12.1%	1.1%	8.91µM*	i	-0.8
O=C(COC(=O)c1cc([N+](=O)[O-])ccc1N1CCOCC1)c1ccccc1Cl	-1.0%	?	10.4%	?	i	1.3
Cn1cnc([N+](=O)[O-])c1S(=O)(=O)Nc1ccccc1	.	-17.1%	-4.1%	.	i	-2.3
COc1cc2nc(N3CCOCC3)nc(NC3CCN(C)CC3)c2cc1OC	.	.	0.6%	.	.	.
CC(Sc1ccc2ccccc2n1)C(=O)O (centres undefined)	4.8%	11.2µM*	-17.5%	-8.6%	i	-2.0
C#Cc1ccc(NC(=O)C2(C)CCN2C(=O)Cc2ccc(C(C)C)cc2)cc1 (centres undefined)	.	35.5µM*	12.5%	.	i	-1.6
Cc1nc2c(-c3ccc(Cl)cc3)cnn2c(N)c1-c1ccc(F)cc1	-13.8%	14.8%	3.8%	1.5%	i	-1.9
Cc1ccc(CCNC(=O)c2sc3nc4n(c(=O)c3c2C)CCCC4)cc1	.	15.8µM*	.	-0.4%	.	.
O=C(OCCOCCOC(=O)Oc1ccccc1)Oc1ccccc1	.	14.1µM*	6.9%	.	i	-1.9
CCn1c(C(=O)N2CCC(C(=O)N3CCN(c4ccc(OC)cc4)CC3)CC2)cc2sccc21	.	22.4µM*	.	-13.9%	.	.
COc1ccc(OC)c(NC(=O)c2c(NCc3ccc(C)o3)sc3c2CCC(C)C3)c1 (centres undefined)	.	18.6%	.	2.3%	.	.
Cc1ccc(C2=Nc3ccccc3N=C(c3ccco3)C2)c(O)c1	2.6%	12.4%	-15.2%	-5.0%	-124.8%*	-2.1
Nc1ccc(Br)c2c1C(=O)c1ccccc1C2=O	4.0%	6.31µM*	17.9%	?	i	-0.5
CSc1ccccc1NC(=O)CCn1c(=O)sc2ccccc21	1.3%	15.8µM*	4.1%	-8.8%	i	-1.0
COc1ccc(C(=O)N2CCC(O)(c3ccc(Cl)cc3)CC2)cc1OC	-4.3%	0.0%	-1.0%	16.4%	i	-1.9
COc1cccc(Cn2nc(SC)c(S(=O)(=O)c3ccccc3)c2N(C(C)=O)C(C)=O)c1	.	20µM*	.	5.8%	.	.
O=C1N2CCCc3cccc(c32)C12Nc1ccccc1S2 (centres undefined)	-3.9%	20µM*	?	?	i	0.3
COCCNC(=O)c1cc2nc3c(c(C(F)(F)F)n2n1)CCc1ccccc1-3	20.0%	?	1.8%	-3.0%	i	-2.4
O=C(c1ccco1)N1CCN(S(=O)(=O)c2ccc(Cl)cc2)CC1	1.9%	?	-4.9%	-5.9%	i	-1.7
Cc1ccc(F)cc1NCC(=O)Nc1ccc(Cl)cc1F	0.1%	?	18.1%	2.1%	i	-46.6*
Cc1cc(=O)n(CC(=O)N2CCN(c3ccc(F)cc3)CC2)c2c1c(C)nn2C	.	11.2µM*	.	-6.3%	.	.
CSc1c(-c2ccccn2)c(N)nn1C(=O)C1CC1	3.6%	11.2µM*	13.4%	-12.3%	i	-1.4
O=C1CSC(c2ccc(F)cc2)N1c1ccccc1F (centres undefined)	-8.1%	-6.4%	4.5%	-11.2%	i	-1.4
COC(=O)c1ccc(OCCOc2ccccc2)cc1	3.8%	21.0%	6.0%	-6.6%	i	-2.2
SMILES	Mito fusion yeast	TDP-43 yeast inh	aSyn yeast inh	Apoferritin bind	Akt phos inh	CCT chaperon mod
CCOC(=O)CCCC(=O)N1CCN(/[N+]([O-])=N/Oc2ccc([N+](=O)[O-])cc2[N+](=O)[O-])CC1	.	.	-84.3%	.	.	.
CCOC(=O)N1CCc2c(sc3c2c(=O)n(CCc2ccccc2)c(=O)n3Cc2ccc(F)cc2)C1	.	-8.3%	.	75.5%	.	.
O=C(Nc1c(O)c2ccccc2oc1=O)c1ccccc1Cl	.	2.51µM*	.	-3.7%	.	.
CCOc1cccc(C2C=C(c3ccc4c(c3)OCO4)NC(c3ccc(Br)cc3)N2)c1O (centres undefined)	.	.	6.0%	.	.	.
Cc1cccc(-n2c(SCC(=O)Nc3ccccc3C)nc3c(oc4ccccc43)c2=O)c1	.	15.3%	.	-6.0%	.	.
O=C(O)/C=C/C(=O)Nc1ccccc1-c1ccccc1NC(=O)/C=C/C(=O)O	-7.2%	-3.6%	-8.9%	-2.6%	i	-0.8
CC(=O)N1CCc2c(sc3c2c(=O)n(Cc2ccccc2)c(=O)n3Cc2ccccc2Cl)C1	.	15.8µM*	.	-14.9%	.	.
Cn1nc(C(=O)Nc2cc(F)ccc2F)c2c1-c1ccccc1SC2	.	12.6%	.	-8.0%	.	.
CCOc1nc(C)ccc1-c1noc(C)n1	-4.2%	3.9%	1.2%	-1.9%	-110.2%*	-1.2
COc1cccc(C(O)c2nc(-c3cccc(F)c3)cs2)c1 (centres undefined)	.	22.4µM*	16.5%	.	i	2.7
Cc1ccc(C)c(N2CCN(C(=O)C3CCN(S(=O)(=O)c4cn(C)cn4)CC3)CC2)c1	.	12.7%	.	-0.2%	.	.
N#Cc1cc(N)ccc1Sc1ccc(Cl)cc1	7.1%	15.8µM*	17.5%	?	i	-1.3
O=C(NCc1ccccc1)C1Cc2c(-c3ccc4c(c3)OCO4)ccnc2O1 (centres undefined)	.	35.5µM*	2.7%	.	i	0.3
S=C(N/N=C/c1ccco1)NC1CC2CCC1C2 (centres undefined)	-7.3%	14.1µM*	-9.7%	-11.5%	i	-0.6
Cc1cc(C(=O)N2CCN(S(C)(=O)=O)CC2)sc1-c1ccccc1	4.3%	-23.2%	-2.4%	-4.3%	-82.2%*	-1.3
Oc1cc(O)c(/C=C/c2ccnc3ccccc23)c(O)c1	.	.	-3.5%	.	.	.
CN(NC(=O)c1ccc(Cl)cc1)c1ncc(C(F)(F)F)cc1Cl	-1.7%	2.7%	-1.8%	-5.4%	i	-1.1
NC(=O)/C(=N\OC(=O)c1ccco1)c1nc(-c2ccc(Br)cc2)cs1	-0.3%	15.8µM*	-9.6%	?	i	-1.4
Cc1cc(NC(=O)Nc2cc(C)nn2-c2ccccc2)n(-c2ccccc2)n1	0.3%	10.2%	-1.0%	-10.2%	i	-1.1
COc1cccc(N2CCN(S(=O)(=O)c3ccc(-c4ccno4)cc3OC)CC2)c1	.	12.6µM*	.	-2.2%	.	.
S=C(NCCNC(=S)Nc1ccccc1)Nc1ccccc1	1.1%	24.0%	3.4%	1.8%	i	-1.7
O=C1NCCc2c1[nH]c1ccccc21	3.6%	27.5%	-0.5%	4.6%	i	0.1
CCCCNC(=S)N(C)/N=C/c1ccc(F)cc1	-9.3%	11.2µM*	-15.2%	46.5%	i	-2.0
CCc1ccc(NC(=O)c2noc3c2CCC3)cc1	2.0%	11.2µM*	-7.7%	?	i	-1.8
